The values below come from PubChem BioAssay (Tox21).

Inconclusive results are not listed. Calls of active or inactive are those of the source. Calls come from the whole dose curve.

The target in assay [1] is Acetylcholinesterase (Homo sapiens) (UniProt P22303). Nature of the assay: Acetylcholinesterase (AChE) small molecule antagonists: colormetric cell-based qHTS assay (AID 1347395). Note: nearly all actives have a fitted effect of over 30% in size. The essentials:
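Quantitative HTS in attached SH-SY5Y cells: 30 min compound exposure, then 90 min with acetylthiocholine and DTNB at 37 C; colour from thiocholine reports AChE activity.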
A general note: In qHTS, concentration-response curves come from the screen itself.

For assay [2] the target is unchanged. The assay can be described thus: Acetylcholinesterase (AChE) small molecule antagonists: enzyme-based qHTS assay (AID 1347397). Note: nearly all actives have a fitted effect of over 55% in size. As to conditions: Potency: AChE enzyme activity inhibition; outcome: AChE enzyme activity inhibition. A digest of the protocol:
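Recombinant human AChE, dispensed at 50 mU/mL, was preincubated with Tox21 10K compounds or DMSO vehicle for 30 min at room temperature. DTNB plus acetylthiocholine was then added, and thiocholine was measured colorimetrically after a further 10 min.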

Assay [3] shares this target. Nature of the assay: Acetylcholinesterase (AChE) small molecule antagonists: fluorescence cell-based qHTS assay (AID 1347398). Note: nearly all actives have a fitted effect of over 50% in size. Note: potency is the fitted concentration of half-maximal effect. The note with it: Potency: AChE activity; outcome: AChE activity. A digest of the protocol: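 Human SH-SY5Y cells were plated overnight at 37 C, exposed to compound for 30 min at 37 C, 5% CO2, then given acetylthiocholine plus Thiolite Green for 40 min at room temperature; thiocholine fluorescence (Ex/Em 490/520 nm) reports endogenous AChE activity.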

Assay [4] shares this target. Nature of the assay: Acetylcholinesterase (AChE) small molecule antagonists: enzyme-based qHTS assay with human liver microsomes (AID 1347399). Note: nearly all actives have a fitted effect of over 60% in size. The note with it: Potency: qHTS inhibition; outcome: qHTS inhibition. A digest of the protocol: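 Recombinant human AChE (50 mU/mL in the enzyme mix) and human liver microsomes (0.25 mg/mL final) were preincubated with compound and NADPH (0.25 mg/mL final) for 30 min at 37 C. Acetylthiocholine/DTNB was then added; thiocholine was read colorimetrically after 10 min at room temperature.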

Acetylcholinesterase (Homo sapiens), sequence (P22303 whole entry, looked up): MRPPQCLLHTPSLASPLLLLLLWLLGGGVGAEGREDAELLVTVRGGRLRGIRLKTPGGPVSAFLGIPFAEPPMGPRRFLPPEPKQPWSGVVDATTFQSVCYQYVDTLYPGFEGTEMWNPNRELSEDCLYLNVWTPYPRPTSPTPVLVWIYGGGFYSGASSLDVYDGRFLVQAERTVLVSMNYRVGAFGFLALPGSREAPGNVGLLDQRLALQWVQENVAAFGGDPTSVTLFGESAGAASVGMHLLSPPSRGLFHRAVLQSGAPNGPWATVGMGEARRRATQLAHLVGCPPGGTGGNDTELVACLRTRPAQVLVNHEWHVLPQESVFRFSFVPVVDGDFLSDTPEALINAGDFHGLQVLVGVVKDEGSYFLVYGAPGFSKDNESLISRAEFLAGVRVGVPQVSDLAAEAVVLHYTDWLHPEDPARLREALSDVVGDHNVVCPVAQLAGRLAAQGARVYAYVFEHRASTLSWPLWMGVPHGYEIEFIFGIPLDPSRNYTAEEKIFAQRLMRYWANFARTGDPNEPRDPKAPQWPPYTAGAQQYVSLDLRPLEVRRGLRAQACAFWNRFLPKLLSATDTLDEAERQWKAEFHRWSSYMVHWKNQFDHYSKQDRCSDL

Turning to `CC1=CC(=O)[C@H]2C[C@@H]1C2(C)C`, the Potency entry in assay [1], in assay [2], in assay [3] and in assay [4] was “inactive” in each case.
With `O=C1CCCCO1`, the Potency result in assay [1], in assay [2], in assay [3] and in assay [4] was “inactive” in each case.
For the compound `CCC(C)SSC(C)CC` (configuration not stated), the Potency result in assay [1], in assay [2], in assay [3] and in assay [4] was “inactive” throughout.
For `CC(=O)CC(N)=O`, the Potency result in assay [1], in assay [2], in assay [3] and in assay [4] was “inactive” throughout.
`COC(=O)CC(C(C)=O)C(=O)OC` (configuration not stated): the Potency entry in assay [1], in assay [2], in assay [3] and in assay [4] was “inactive” each time.
On to `CCN(CC)c1ccc2c(-c3ccc(S(=O)(=O)O)cc3S(=O)(=O)[O-])c3ccc(=[N+](CC)CC)cc-3oc2c1`, for which the Potency result in assay [1], in assay [2] and in assay [4] was “inactive” throughout. Further, in assay [3], the Potency was 41.2 µM (active).
With `O=C(NS(=O)(=O)/C=C/c1cccs1)c1ccc(F)cc1Br`, the Potency entry in assay [1], in assay [2], in assay [3] and in assay [4] was “inactive” in each case.
Consider `CCCCCCCCCC(C)=O`, for which the Potency entry in assay [1], in assay [2], in assay [3] and in assay [4] was “inactive” each time.
`CCCCOCCOC(=O)COc1ccc(Cl)cc1Cl`: the Potency entry in assay [1], in assay [2], in assay [3] and in assay [4] was “inactive” in each case.
As for `CC(=O)CC(c1ccc([N+](=O)[O-])cc1)c1c(O)c2ccccc2oc1=O` (configuration not stated), the Potency result in assay [1], in assay [2], in assay [3] and in assay [4] was “inactive” each time.
Take `C=C(C)C(=O)OCC(O)COc1ccc(C(C)(C)c2ccc(OCC(O)COC(=O)C(=C)C)cc2)cc1` (configuration not stated): the Potency entry in assay [1], in assay [2], in assay [3] and in assay [4] was “inactive” throughout.
In the case of `Cc1cccc(C)c1NC(=O)c1cc(S(N)(=O)=O)c(Cl)cc1O`, the Potency result in assay [1], in assay [2], in assay [3] and in assay [4] was “inactive” each time.
Take `CC(=O)CC(=O)OC(C)(C)C`: the Potency result in assay [1], in assay [2], in assay [3] and in assay [4] was “inactive” each time.
`CCn1c(=O)c2c(nc(/C=C/c3ccc(OC)c(OC)c3)n2C)n(CC)c1=O`: the Potency result in assay [1], in assay [2], in assay [3] and in assay [4] was “inactive” each time.
Take `COCc1nnc(-c2ccc[n+]([O-])c2)n1-c1c(Cl)c(Cl)cc2[nH]c(=O)c(=O)[nH]c12`: the Potency entry in assay [1], in assay [2], in assay [3] and in assay [4] was “inactive” in each case.
With `CO[Si](C)(OC)OC`, the Potency entry in assay [1], in assay [2], in assay [3] and in assay [4] was “inactive” in each case.
On to `C=CC(=O)O`, for which the Potency entry in assay [1], in assay [2], in assay [3] and in assay [4] was “inactive” each time.
Consider `COc1ccc(-c2ccc3cc(C(=O)O)ccc3c2)cc1C12CC3CC(CC(C3)C1)C2`, for which the Potency result in assay [1], in assay [2], in assay [3] and in assay [4] was “inactive” throughout.
For the compound `CC(C)c1ccc(C#N)cc1`, the Potency entry in assay [1], in assay [2], in assay [3] and in assay [4] was “inactive” each time.
Regarding `[K+]`, the Potency result in assay [1], in assay [2], in assay [3] and in assay [4] was “inactive” throughout.
For the compound `Cc1cc(O)c(C(C)(C)C)cc1C(C)(C)C`, the Potency result in assay [1], in assay [2], in assay [3] and in assay [4] was “inactive” each time.
As to `O=S(=O)(O)c1cc(O)c2ccc(Nc3ccccc3)cc2c1`, the Potency result in assay [1], in assay [2], in assay [3] and in assay [4] was “inactive” throughout.
For the compound `Clc1cccnc1`, the Potency entry in assay [1], in assay [2], in assay [3] and in assay [4] was “inactive” in each case.
Turning to `COC(=O)C(C)(C)C`, the Potency entry in assay [1], in assay [2], in assay [3] and in assay [4] was “inactive” throughout.
For `COc1cc(NS(=O)(=O)c2ccc(N)cc2)nc(C)n1`, the Potency result in assay [1], in assay [2], in assay [3] and in assay [4] was “inactive” in each case.
In the case of `CC[C@H](NC(=O)c1cc(F)ccc1NS(=O)(=O)c1cccc2cccnc12)c1ccccc1`, the Potency result in assay [1], in assay [2], in assay [3] and in assay [4] was “inactive” each time.
In the case of `CC(=O)O[C@@H]1C[C@@H]2CC[C@@]1(C)C2(C)C`, the Potency result in assay [1], in assay [2], in assay [3] and in assay [4] was “inactive” throughout.
On to `CC(O)COC(C)(C)C` (configuration not stated), for which the Potency entry in assay [1], in assay [2], in assay [3] and in assay [4] was “inactive” in each case.
Take `CCN(CC)CCOc1ccc(Cc2ccccc2)cc1`: the Potency entry in assay [1], in assay [2], in assay [3] and in assay [4] was “inactive” each time.
In the case of `O=C(Oc1ccccc1)c1cccc(C(=O)Oc2ccccc2)c1`, the Potency result in assay [1], in assay [2], in assay [3] and in assay [4] was “inactive” throughout.
In the case of `CCCCCCCCCC#N`, the Potency result in assay [1], in assay [2], in assay [3] and in assay [4] was “inactive” in each case.
For the compound `C[C@@H]1C[C@H]2[C@@H]3C[C@H](F)C4=CC(=O)C(Cl)=C[C@]4(C)[C@@]3(F)[C@@H](O)C[C@]2(C)[C@@]1(O)C(=O)CO`, the Potency entry in assay [1], in assay [2], in assay [3] and in assay [4] was “inactive” throughout.
Take `CC(C)OC(=O)c1ccccc1C(=O)OC(C)C`: the Potency result in assay [1], in assay [2], in assay [3] and in assay [4] was “inactive” throughout.
Consider `CN1CCC(N(Cc2cccs2)c2ccccc2)CC1`, for which the Potency entry in assay [1], in assay [2], in assay [3] and in assay [4] was “inactive” in each case.
On to `CCCCC(CC)C(=O)OC(C)C` (configuration not stated), for which the Potency result in assay [1], in assay [2], in assay [3] and in assay [4] was “inactive” in each case.
For the compound `N[C@H]1C(O)O[C@H](CO)[C@@H](O)[C@@H]1O` (some centres not stated), the Potency result in assay [1], in assay [2], in assay [3] and in assay [4] was “inactive” each time.
On to `c1ccc(CCCc2ccccn2)cc1`, for which the Potency result in assay [1], in assay [2], in assay [3] and in assay [4] was “inactive” in each case.
As to `CCCCNCCCC`, the Potency entry in assay [1], in assay [2], in assay [3] and in assay [4] was “inactive” each time.
For the compound `O=C(O)c1cc(C(=O)O)c(C(=O)O)cc1C(=O)O`, the Potency result in assay [1], in assay [2], in assay [3] and in assay [4] was “inactive” each time.
On to `C=COCC1CCC(COC=C)CC1` (configuration not stated), for which the Potency result in assay [1], in assay [2], in assay [3] and in assay [4] was “inactive” throughout.
As for `FC(F)(F)C(Cl)(Cl)Cl`, the Potency entry in assay [1], in assay [2], in assay [3] and in assay [4] was “inactive” each time.
For the compound `COC(/C=C(\C)CCC=C(C)C)OC`, the Potency entry in assay [1], in assay [2], in assay [3] and in assay [4] was “inactive” in each case.
Take `O=C(O)c1cc(N=Nc2ccc([N+](=O)[O-])cc2)ccc1O`: the Potency result in assay [1], in assay [2], in assay [3] and in assay [4] was “inactive” throughout.
